# Reference: the supplement of paper PMC7726561
# In all, about 1,400 sequences were measured (“thermal melting temperature (Tm) of peptide-HLA complex”: median about 60, lowest 2% from about 45 on). Many of the other results were omitted from the sample, so the lowest values are more common in it than they were.
# Biological target: HLA-B*07:02
# Assay: thermal melting temperature (Tm) of peptide-HLA complex; higher = more thermostable pHLA complex
# Conditions: C1R-B*07:02
# 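Also: lysates heated 10 min at 37–73 °C, complexes pulled down with pan-HLA I antibody, peptide signal by DIA-MS relative to 37 °C, Tm where half the complex is unfolded.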
row,Sequence,thermal melting temperature
1,LPHEVDKSEL,44.8 °C
2,KMLTFLML,61.7 °C
3,LPRTVTQLV,45.6 °C
4,KPFDQTTISL,61.3 °C
5,LPSGDRVAVSV,61 °C
6,RPQLKGVVL,61.1 °C
7,GPMNLRAAF,62.1 °C
8,TPINKPPVL,56 °C
9,AVILRALSL,61.1 °C
10,IPRPEVQAL,54.1 °C
11,YPTISLHAL,59.8 °C
12,APSDLRTIQTF,62.8 °C
13,APRQVLDLEDL,60.9 °C
14,IFSEVPVQL,42.1 °C
15,QPRSPGPDYSL,57.7 °C
16,APSGGRLLSA,60.1 °C

row,Sequence,thermal melting temperature
1,LPNGRDTPAL,59.2 °C
2,SPLPSPSAM,63.8 °C
3,IVDSARSIL,57.8 °C
4,VPKPPSIEEF,62.3 °C
5,LPGLRDLVL,61.7 °C
6,QPHLVNIQF,41.6 °C
7,TPRSPPLGL,62.3 °C
8,SPYPGLRLI,61.8 °C
9,DPMKARVVL,49.3 °C
10,QPIDNVSRNLL,59.3 °C
11,SPLVSRLTL,61.4 °C
12,AANPNRFITL,61.1 °C
13,SPAFSTRVL,60.3 °C
14,MPKLRVLEL,57.1 °C
15,LPRQPPMSL,66.1 °C
